Source: PubChem BioAssay
Calls of active or inactive are those of the source. How the calls were made is not given here.

Experiment: inhibition of 3D7 malaria parasite growth – strain 3D7 (AID 2306);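 further: 0% = DMSO wells and 100% = chloroquine plus artemisinin control wells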
Details: P. falciparum 3D7 erythrocytic growth, LDH absorbance, 72 h; at 2 µM; stronger effect = higher value

Growth inhibition, active:
Cc1ccc2[nH]c3c(c2c1)CC(C(=O)NCCC(C)C)NC31CCN(Cc2ccccc2)CC1 (stereo not drawn) 95%, COc1ccc2nccc([C@@H](O)CN3CCC(NCc4cc5sccc5nc4C(F)(F)F)CC3)c2c1 89%, Cc1cc(C2CCN(CCCCNC(=O)c3ccc(-c4ccc(C(F)(F)F)cc4)cc3)CC2)c(C)cc1OCCOC1CCCCO1 (stereo not drawn) 95%, FC(F)(F)CNc1nc(Nc2ccc3ncccc3c2)nc2[nH]ccc12 87%, CCS[C@@H]1O[C@H](COC(=O)c2ccccc2)[C@H](OC(=O)c2ccccc2)[C@H](OC(=O)c2ccccc2)[C@H]1OC(=O)c1ccccc1 98%, COc1ccc(S(=O)(=O)Nc2cc(C)cc(Br)c2OC)cc1N1CCN(C(=O)C(Cl)(Cl)Cl)CC1 91%, COc1ccc(NC(=O)c2ccc(OCCCCCCCOc3ccc(C(=O)Nc4ccc(OC)c(N5CCN(C)CC5)c4)cc3)cc2)cc1N1CCN(C)CC1 96%, CCOC(=O)C(C#N)NC(=O)C=Cc1ccccc1 (stereo not drawn) 96%, CCC(=O)Nc1cc(=O)[nH]c2nc(-c3ccc(Cl)cc3)nn12 84%, COc1cccc(C2(c3cccc(OC)c3)N=C(N)N(CCCc3ccccc3)C2=O)c1 98%, COc1ccc(CCN(C)CCCN2CCC(NC(=O)c3cccc4c(=O)c5ccccc5sc34)CC2)cc1OC 97%, Oc1cccc(Nc2ccnc3cc(-c4cc5ccccc5o4)ccc23)c1 102%, Cc1cccc2[nH]c(-c3cccc(-c4ccc(NC(=O)CN5CCN(C)CC5)cc4)c3)nc12 101%
